# Experimental data taken from PubChem BioAssay.
# Where “and” joins values, the source holds several entries; their conditions need not be identical. Identical values can stand only once. Records with an inconclusive call do not appear. Calls of active or inactive are those of the source.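 The calls were made as follows, unless noted: active = compounds whose cell count with miR-34 switched on is under 0.7 times the count with it off; inactive = the rest.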
# Columns and labels:
# [1] = viability loss in pontine glioma line – cell-based, SU-DIPG-XXV, MIPE5.0, CellTiter-Glo, qHTS, dose response (AID 1347065; cut-off not given, nearly all actives have AC50 up to about 26 µM;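 also: cells exposed to compound for 48 hours before ATP readout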); details: CellTiter-Glo ATP luminescence
# [2] = SU-DIPG-VI glioma cell viability, MIPE4.0 library, CellTiter-Glo luminescence, qHTS (AID 1347066; cut-off not given, nearly all actives have AC50 up to about 30 µM;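 also: cells exposed to compound for 48 hours before readout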); details: CellTiter-Glo ATP luminescence
# [3] = JHH-DIPG-1 glioma cell viability, MIPE5.0 library, CellTiter-Glo luminescence, qHTS (AID 1347067; cut-off not given, nearly all actives have AC50 up to about 26 µM;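 also: cells exposed to compound for 48 hours before readout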); details: JHH-DIPG-1 glioma viability, CellTiter-Glo ATP luminescence
# [4] = SU-DIPG-XXV glioma cell viability, MIPE5.0 library, qHTS (AID 1347068; cut-off not given, nearly all actives have IC50 up to about 30 µM;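 as to IC50: cells exposed to compound for 48 hours before viability readout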)
# [5] = sensitizers of A549 cells to miR-34 induction, primary screen, imaging, A549 dox-inducible miR-34, nuclei and caspase counts (AID 1347080); details: A549 miR-34 inducible, Hoechst nuclei count, 48 h
# [6] = inhibitors of Cryptococcus chitosan production, flow cytometry, Cibacron Brilliant Red staining (AID 1347148; call rule not given here;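 also: compound exposure lasted three days at 37 degrees C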); details: Cryptococcus neoformans chitosan, stronger effect = lower value; at 10 µM unless noted
# [7] = survival rescue of mitochondrial mutant cells in low glucose, primary screen, MELAS cybrids, Rieske KO mouse fibroblasts, CellTiter-Glo (AID 1508586;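 active = mean z-score across replicates of 1.96 or higher in either the MELAS or the Rieske mutant cell line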;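 also: z relative to plate mean and SD of compound and empty wells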)
# [8] = biological target: NAD(+) hydrolase SARM1 (Homo sapiens) (UniProt Q6SZW1); experiment: SARM1 TIR NADase inhibitors, cell lysate, NAD-Glo luminescence (AID 1508614;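 active = compound whose remaining NAD level is above about 45 nM, limit read from the data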;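 also: higher remaining NAD means stronger inhibition of SARM1 NADase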); details: SAM-TIR HEK293T lysate NADase, at 1 µM, stronger effect = higher value
# Sequence of NAD(+) hydrolase SARM1 (Homo sapiens) (Q6SZW1 whole entry, looked up): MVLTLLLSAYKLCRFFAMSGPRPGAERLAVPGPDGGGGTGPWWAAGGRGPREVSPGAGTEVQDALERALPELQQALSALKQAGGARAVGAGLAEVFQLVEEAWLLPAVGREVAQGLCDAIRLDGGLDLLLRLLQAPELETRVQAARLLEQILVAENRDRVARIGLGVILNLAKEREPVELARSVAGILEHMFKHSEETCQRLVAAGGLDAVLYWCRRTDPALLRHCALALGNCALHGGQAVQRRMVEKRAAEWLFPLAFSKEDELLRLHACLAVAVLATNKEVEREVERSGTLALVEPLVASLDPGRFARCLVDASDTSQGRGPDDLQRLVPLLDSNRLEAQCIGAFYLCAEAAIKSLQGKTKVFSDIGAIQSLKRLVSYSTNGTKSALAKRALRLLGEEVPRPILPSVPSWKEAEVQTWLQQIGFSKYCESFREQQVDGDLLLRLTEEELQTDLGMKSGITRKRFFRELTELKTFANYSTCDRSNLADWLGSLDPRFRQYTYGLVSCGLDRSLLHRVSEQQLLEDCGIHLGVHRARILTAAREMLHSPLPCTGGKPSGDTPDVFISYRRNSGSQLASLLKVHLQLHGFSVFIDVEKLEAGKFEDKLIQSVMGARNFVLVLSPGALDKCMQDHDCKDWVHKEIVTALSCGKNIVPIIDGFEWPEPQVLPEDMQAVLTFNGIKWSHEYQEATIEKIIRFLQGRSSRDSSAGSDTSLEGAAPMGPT
# [9] = viability rescue of complex I mutant cybrids, primary screen, cell-based, galactose medium, ATP luminescence (AID 1645843;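 active = z-score of at least 1.8 in each of two replicates, scored against plate mean and spread of sample wells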;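 also: positive z means more ATP and so rescue of galactose-driven cybrid death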); details: complex I mutant cybrid cells, 72 h, stronger effect = higher value
# [10] = biological target: Mitogen-activated protein kinase 7 (Homo sapiens) (UniProt Q13164); experiment: ERK5 transactivation activators in reporter cells, primary screen, cell-based, HTS (AID 1508626;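 active = luciferase signal above three times the same-plate solvent-only control wells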;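 also: luciferase driven by Gal4-ERK5 fusion binding five Gal4 sites before minimal TATA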); details: HeLa Gal4-ERK5 transactivation, 18 h, at 5 µM, stronger effect = higher value
# Sequence of Mitogen-activated protein kinase 7 (Homo sapiens) (Q13164 whole entry, looked up, the tested form may be a part): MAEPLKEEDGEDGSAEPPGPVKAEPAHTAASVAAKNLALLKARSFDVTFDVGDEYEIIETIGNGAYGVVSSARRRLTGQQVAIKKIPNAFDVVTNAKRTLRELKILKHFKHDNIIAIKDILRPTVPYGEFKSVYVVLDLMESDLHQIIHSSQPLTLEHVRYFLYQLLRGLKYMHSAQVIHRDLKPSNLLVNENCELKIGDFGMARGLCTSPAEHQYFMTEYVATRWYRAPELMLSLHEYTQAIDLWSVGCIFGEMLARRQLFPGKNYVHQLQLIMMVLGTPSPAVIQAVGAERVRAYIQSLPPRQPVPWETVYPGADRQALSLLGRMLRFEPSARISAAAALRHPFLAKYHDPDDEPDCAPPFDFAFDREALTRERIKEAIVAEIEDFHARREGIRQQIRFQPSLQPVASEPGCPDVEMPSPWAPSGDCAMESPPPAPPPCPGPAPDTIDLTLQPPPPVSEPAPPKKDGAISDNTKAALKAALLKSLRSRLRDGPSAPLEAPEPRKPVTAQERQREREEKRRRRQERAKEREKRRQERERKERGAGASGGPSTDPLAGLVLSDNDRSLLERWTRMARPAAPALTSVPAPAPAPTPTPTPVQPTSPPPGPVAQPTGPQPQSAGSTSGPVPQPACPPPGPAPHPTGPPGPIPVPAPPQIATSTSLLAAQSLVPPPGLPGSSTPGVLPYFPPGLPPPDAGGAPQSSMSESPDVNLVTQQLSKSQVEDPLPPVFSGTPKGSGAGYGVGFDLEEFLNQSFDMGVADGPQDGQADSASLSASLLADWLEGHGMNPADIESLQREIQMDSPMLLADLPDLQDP
# [11] = phospholipid biosynthesis inhibitors in animal cells, primary screen, cell-based, LOPAC library, screen 4 (AID 1347384; call rule not given here); details: phospholipid biosynthesis inhibition screen, at 10 µM
# [12] = stronger effect = lower value, cell number ratio, induced over uninduced
# [13] = measured here: relative caspase fold change +Dox/-Dox
# [14] = measured here: total cells with miR-34 induction, stronger effect = lower value
# [15] = measured here: total cells without miR-34 induction
# [16] = MELAS cybrid survival, CellTiter-Glo 48 h, stronger effect = higher value
# [17] = Rieske KO mouse fibroblast survival, CellTiter-Glo 72 h
SMILES,outcome [1],outcome [2],outcome [3],outcome [4],"fold change [5, 12]","fold change [5, 13]","cell count [5, 14]","cell count [5, 15]",fold fluorescence [6],"z-score [7, 16]","z-score [7, 17]",remaining NAD [8],z-score [9],luciferase signal [10],outcome [11],AC50 [1],AC50 [2],AC50 [3],IC50 [4]
CC1=NN(c2ccccc2)C(=O)C1,inactive,inactive,inactive,inactive,0.988 (inactive) and 0.936 (inactive) and 0.929 (inactive),0.941 and 1.18 and 0.593,5320 and 7500 and 8540,5390 and 8010 and 9190,4.15 [at 287 µM] (inactive),-0.423 (inactive),0.67,10 nM (inactive),1.25 (inactive),–,–,–,–,–,–
Cc1cc2cc3c(C)cc(=O)oc3c(C)c2o1,inactive,inactive,inactive,inactive,0.952 (inactive) and 0.881 (inactive),1.2 and 2.5,9030 and 10900,9480 and 12400,–,-0.707 (inactive),-0.528,10 nM (inactive),–,104 AU (inactive),–,–,–,–,–
CNC[C@H](O)c1cccc(O)c1,inactive,inactive,inactive,inactive,0.733 (inactive) and 0.885 (inactive) and 0.869 (inactive),1.33 and 1.38 and 1.19,6820 and 9660 and 11500,9300 and 10900 and 13200,–,-0.327 (inactive),0.52,10 nM (inactive),0.64 (inactive),40 AU (inactive),inactive,–,–,–,–
O=C(O)CSCC(=O)NC1CCSC1=O (stereo unspecified),inactive,inactive,inactive,inactive,0.961 (inactive) and 0.85 (inactive),0.755 and 1.41,8260 and 8130,8600 and 9570,–,-0.199 (inactive),0.356,10 nM (inactive),–,–,–,–,–,–,–
O=c1oc2cc(O)ccc2s1,inactive,inactive,inactive,inactive,0.941 (inactive),0.692,8830,9380,–,-0.382 (inactive),0.46,10 nM (inactive),–,56 AU (inactive),–,–,–,–,–
CCC[C@H](N[C@@H](C)C(=O)N1[C@H](C(=O)O)C[C@@H]2CCCC[C@@H]21)C(=O)OCC,inactive,inactive,inactive,inactive,0.917 (inactive) and 0.847 (inactive),0.846 and 3.59,9000 and 11500,9820 and 13600,–,0.628 (inactive),-0.272,10 nM (inactive),–,156 AU (inactive),–,–,–,–,–
Nc1ccc(S(N)(=O)=O)cc1,inactive,inactive,inactive,inactive,0.863 (inactive) and 1.01 (inactive) and 0.955 (inactive),1.61 and 1.13 and 2.65,8720 and 8600 and 12400,10100 and 8510 and 12900,–,-0.359 (inactive) and -1 (inactive),0.662 and -0.707,10 nM (inactive),–,164 AU (inactive),–,–,–,–,–
CN(C)c1ccc2nc3ccc(=[N+](C)C)cc-3sc2c1,–,–,–,–,0.946 (inactive),1.47,3100,3280,–,–,–,10 nM (inactive),–,80 AU (inactive),–,5.9 µM (active),2.35 µM (active),10.5 µM (active),9.34 µM (active)
